The values that follow come from PubChem BioAssay (NCI).

This is part of a sample that, as a whole, favours compounds with a hit. Of some 79,000 tested, about 15% had one in any assay. Values without a mark were called inactive. Activity calls are given as the source filed them. Cut-off read from the data, not from the text of the source: active = growth inhibition above about 70%; inactive = the rest.

Assay [1] can be described thus: NCI Yeast Anticancer Drug Screen. Data for the rad50 strain (AID 155).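 Note: 0% = growth of vehicle-only cultures of the same strain.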 The following applies: S. cerevisiae rad50 strain growth inhibition; at 50.0 µM; hits give high values. The essentials: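 Yeast carrying a defined DNA repair defect were exposed to test compounds, and growth was compared with vehicle-treated controls to give percent inhibition.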
Assay [2] in a line: NCI Yeast Anticancer Drug Screen. Data for the mec2-1 strain (AID 157). The following applies: S. cerevisiae mec2-1 strain, at 50.0 µM, hits give high values. The essentials: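 Using mec2-1 yeast: add compound, measure growth, express inhibition versus vehicle-treated cultures.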
A short description of assay [3]: NCI Yeast Anticancer Drug Screen. Data for the sgs1 mgt1 strain (AID 161).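 Note: 0% = growth of cultures given vehicle only.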 The following applies: S. cerevisiae sgs1 mgt1 strain, at 50.0 µM, hits give high values. The essentials:
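Yeast cells carrying a defined DNA-repair defect were exposed to test compounds. Growth inhibition was measured relative to vehicle-treated controls.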

Assay [4] in a line: NCI Yeast Anticancer Drug Screen. Data for the cln2 rad14 strain (AID 165).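 Note: 0% = growth equal to vehicle treated cultures.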 The following applies: S. cerevisiae cln2 rad14 strain, at 50.0 µM, hits give high values. The essentials: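 Yeast strain cln2 rad14, bearing defects in cell cycle control and DNA repair, serves as the test system; values reflect growth inhibition compared with vehicle.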
A short description of assay [5]: NCI Yeast Anticancer Drug Screen. Data for the bub3 strain (AID 167). The following applies: S. cerevisiae bub3 mutant strain, at 50.0 µM, hits give high values. The essentials:
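Compounds were applied to a genetically altered yeast strain carrying a cell-cycle control defect. Growth inhibition was scored against vehicle-treated controls.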

Assay [6] is described as follows: NCI Yeast Anticancer Drug Screen. Data for the mlh1 rad18 strain (AID 175). The following applies: S. cerevisiae mlh1 rad18 strain growth inhibition; at 50.0 µM; hits give high values. The essentials:
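Steps: expose repair-defective yeast to compound; measure growth; express inhibition against vehicle-treated controls.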

In the case of `O=Nc1c(O)[nH]c2c(Cl)cccc12`, the growth inhibition was 0.1% in assay [1]; -10.2% in assay [2]; -15.2% in assay [3]; -20.4% in assay [4]; -18.2% in assay [5]; -5.25% in assay [6].
As to `CN1CCN(S(=O)(=O)C(c2ccccc2)C2(O)CCCCC2)CC1` (stereo unspecified), the growth inhibition in assay [1] was -1.3%; in assay [2], 10.2%; in assay [3], 9.05%; in assay [4] it was -6.25%; in assay [5], -8.15%; in assay [6] it was 12.2%.
In the case of `Oc1cc(OCCCc2ccc(F)cc2)cc2ccc3ccccc3c12`, the growth inhibition in assay [1] was 50.5%; in assay [2], 43.5%; in assay [3], 20.8%; in assay [4], -32.5%; in assay [5], 54%; in assay [6], 43.1%.
Take `N#CC(=O)Nc1ccc(F)cc1`: the growth inhibition in assay [1] was -58.3%; in assay [2], -2.35%; in assay [3], -6.15%; in assay [4], -8%; in assay [5] it was 1.9%; in assay [6], 3.2%.
`O=c1ccc2c(O)cc(O)cc2o1`: the growth inhibition in assay [1] was -8.9%; in assay [2], -5.9%; in assay [3], -13.7%; in assay [4], 5.05%; in assay [5] it was 8.35%; in assay [6], -8.5%.
As for `O=C1c2cccnc2C(=O)C2CC3=C(CCCC3)CC12` (stereo unspecified), the growth inhibition in assay [1] was 97.9% (active); in assay [2], 97.4% (active); in assay [3] it was 96.9% (active); in assay [4], 88.2% (active); in assay [5], 97.4% (active); in assay [6] it was 98.5% (active).
Regarding `CC(=O)[C@H]1CC[C@H]2[C@@H]3CC[C@@H]4CC(=O)CC[C@]4(C)[C@H]3[C@@H]3O[C@@H]3[C@]12C`, the growth inhibition in assay [1] was -13.2%; in assay [2], 5.4%; in assay [3] it was -11.1%; in assay [4], -46%; in assay [5], -1.1%; in assay [6] it was 7.55%.
With `O=[N+]([O-])/C(Cl)=C(\NCCO)C(Cl)=C(Cl)Cl`, the growth inhibition in assay [1] was 15.6%; in assay [2], 19%; in assay [3], 38%; in assay [4], 17.1%; in assay [5] it was 23.9%; in assay [6], -2.3%.
For `CC1=NN(C(=O)c2ccc(Cl)cc2)C(=O)/C1=C/c1ccccc1O`, the growth inhibition in assay [1] is 4.25%; in assay [2], -14.4%; in assay [3], -28.9%; in assay [4] it was -7.55%; in assay [5] it was 12.3%; in assay [6] it was -18.8%.
Regarding `COCCOCCOCCOC(C)=O`, the growth inhibition in assay [1] is 21.6%; in assay [2] it was 12.4%; in assay [3] it was 8.3%; in assay [4], 6.2%; in assay [5], -5.3%; in assay [6] it was -0.65%.
As for `COc1cccc(N2C(=O)C3c4[nH]c5ccc(C)cc5c4C4CCC(C(C)(C)C)CC4C3C2=O)c1` (stereo unspecified), the growth inhibition in assay [1] is 12.7%; in assay [2], -20.1%; in assay [3], 13%; in assay [4], 2.55%; in assay [5] it was 1.4%; in assay [6] it was -5.55%.
On to `COc1cc(C2CC(C)(OC)Oc3cc4c(cc32)OCO4)cc(OC)c1OC` (stereo unspecified), for which the growth inhibition is 42.5% in assay [1]; -2.6% in assay [2]; 2.7% in assay [3]; 19.8% in assay [4]; 19.3% in assay [5]; 20.2% in assay [6].
With `ClC1CC2CC1C1CCCC21` (stereo unspecified), the growth inhibition was -2.4% in assay [1]; -3.75% in assay [2]; -16.1% in assay [3]; 7.2% in assay [4]; 4.8% in assay [5]; -7.4% in assay [6].
As for `Cc1ccc(C2(c3ccc(C)cc3)OCC(C)(CBr)CO2)cc1`, the growth inhibition in assay [1] is -30%; in assay [2], -1.4%; in assay [3], -20.4%; in assay [4], -8.5%; in assay [5], 1.6%; in assay [6], -14.5%.
In the case of `O=C(Nc1nc(C23CC4CC(CC(C4)C2)C3)cs1)c1c(O)c2ccccc2[nH]c1=O`, the growth inhibition in assay [1] is -29.2%; in assay [2] it was -23.9%; in assay [3], -8.75%; in assay [4] it was 8.95%; in assay [5], -6.45%; in assay [6], -22.5%.
Consider `CC(=O)Nc1cccc(O)c1`, for which the growth inhibition in assay [1] was 18.4%; in assay [2], 5.3%; in assay [3] it was 25.1%; in assay [4], -13.8%; in assay [5], -8.7%; in assay [6], 22.6%.
As for `CCSc1cccc(C(=O)O)c1`, the growth inhibition was -23.1% in assay [1]; -2.9% in assay [2]; -3.4% in assay [3]; -27.8% in assay [4]; -22.9% in assay [5]; -7.8% in assay [6].
`Cc1nc(Nc2ccccc2)c(C#N)c(=O)[nH]1`: the growth inhibition in assay [1] is -19.6%; in assay [2], -16.4%; in assay [3], -15.6%; in assay [4], -10.1%; in assay [5], -2.95%; in assay [6], -7.05%.
Turning to `CON(C)c1nc(N)c(C#N)c(C#N)c1C#N`, the growth inhibition in assay [1] is 4.35%; in assay [2], -23.7%; in assay [3] it was 3.3%; in assay [4] it was 13.4%; in assay [5] it was 15%; in assay [6] it was 7.45%.
With `C/C(=N\NC(N)=S)c1cc(C)c(C)cc1C`, the growth inhibition in assay [1] was 34.3%; in assay [2] it was 5.55%; in assay [3] it was 50%; in assay [4], 17.2%; in assay [5] it was -7.95%; in assay [6] it was 65.8%.
As for `CCCCCCCOC(=O)COc1ccc(Cl)cc1Cl`, the growth inhibition is 11.1% in assay [1]; 9.05% in assay [2]; 10.8% in assay [3]; 1.25% in assay [4]; 9.8% in assay [5]; 4.9% in assay [6].
